Assay results: ChEMBL document CHEMBL3988442, “University of Dundee, Small-Polar-MMV Screening Library” (2021)
Screen size: about 48,000 compounds; about 13,000 (27%) showed an effect of 50% or more. This is one part of the list.

Test system: Wolbachia pipientis
Experiment: Anti-Wolbachia Cell-Based Screen
Type: functional
Parameters: scale not given: in the data most compounds retested in dose-response had high values
Conditions: 5 µM

Row | SMILES | Percent Effect [%]
1 | Cc1nc(CN(C)C(=O)Nc2cnn(CC3CCCO3)c2)cs1 (centres undefined) | -5.003
2 | C=C(C)CN1CCC(c2n[nH]c(C3CC3)n2)CC1 | -34.27
3 | Cc1cc(C)n(CC2CCCN2C(=O)CCc2cscn2)n1 (centres undefined) | -3.871
4 | Cc1cccc2nc(CSCc3nnnn3C(C)C)cn12 | -17.34
5 | Cc1nc(C2CCCN2C(=O)CCCn2cccn2)no1 (centres undefined) | 80.92
6 | Cc1cn2nc(N3CCCC3CC(C)(C)C)sc2n1 (centres undefined) | 1.66
7 | COc1ccc2c(ccn2CCC(=O)O)c1 | -1.885
8 | CC(C)[C@H]1COC(=O)N1Cc1nncn1C(C)C | 9.429
9 | Fc1cnc(N2CCCn3c(nnc3Cn3ccnc3)C2)nc1.O=C(O)C(F)(F)F | -11.56
10 | COc1ccc(-n2ccnc2-c2cnc(N(C)C)nc2)cc1OC | -6.365
11 | CC(C)c1n[nH]c(C2CN(Cc3nnc(C4CC4)n3C)CCO2)n1 (centres undefined) | 4.048
12 | Cc1cc(NC2CCN(c3ccccc3)C2)n2ncnc2n1 (centres undefined) | -12.56
13 | CCN1CCOCC12CCN(c1ccc(C#N)cc1)CC2.O=C(O)C(F)(F)F | -6.455
14 | CC(C)Cc1cc(C(=O)NCC(O)c2ccc(F)cc2)n(C)n1 (centres undefined) | 0.3453
15 | Cc1oncc1C(=O)N1CCC2(C1)CN(c1cccnc1)C(=O)CN2C (centres undefined) | -7.65
16 | Cc1ccnc(N2CCCC(c3nccn3C(C)C)C2)n1 (centres undefined) | 2.014
17 | O=C(N1CCOCC1)N1C[C@@H]2OCCN(C(=O)c3ccco3)[C@@H]2C1 | -0.4256
18 | CC(C)NC(=O)[C@@]12CCO[C@@H]1CCN(Cc1ccc3c(c1)OCO3)C2.O=C(O)C(F)(F)F | 90.31
19 | CC(NC(=O)NCc1cccc(Cl)c1)(C(=O)O)c1ccco1 (centres undefined) | 5.605
20 | Cn1ncc2c1CCCC2NCc1cnc(-c2ccccc2)nc1 (centres undefined) | -0.06204
21 | CNC(=O)N1CCC2(CC1)CN(C)c1ccc(F)cc12 | -1.265
22 | CS(=O)(=O)NC1CCN(Cc2ccc(OCc3ccccn3)cc2)CC1 | -10.21
23 | O=C(O)c1cccc(CN2CCCC(Cc3ccn[nH]3)C2)c1 (centres undefined) | 127.8
24 | COC(=O)CC(NC(=O)c1cccc(N2CCCC2=O)c1)C(=O)OC (centres undefined) | -7.194
25 | Cc1cnc(N2Cc3nccn3CC(Cn3ncccc3=O)C2)nc1.O=C(O)C(F)(F)F (centres undefined) | 104.6
26 | CNC(=O)[C@@H]1[C@@H](OC(=O)Nc2ccccc2)C(=O)N(C)C12CCNCC2 | 89.46
27 | CN(CCc1ncnn1C1Cc2ccccc2C1)C1CCS(=O)(=O)C1 (centres undefined) | 86.57
28 | CCn1ccc(-c2cc(NCCCOc3cccc(C)c3)nc(C)n2)n1 | 179.6
29 | CC(C1CCN(Cc2cnn(C)c2C2CC2)CC1)N(C)C (centres undefined) | -2.941
